The list is not random: actives were taken first. Their share in the collection is about 2.9%.
KLK7 zymogen act: activators of human kallikrein-7 zymogen; AID 652039; actives 0.9% (n = 370,000); activation, % at 7 µM; P49862; purified proKLK7, EDANS-DABCYL substrate fluorescence; 100% is mature enzyme control, 0% vehicle;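 active = activation above the mean of all tested compounds plus 3 SD, computed per campaign excluding outliers beyond control limits, cut at about 13% in these data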
ADAM17 inh: inhibits human ADAM17. P78536. recombinant ADAM17, EDANS/DABCYL FRET peptide cleavage. inhibition, % at 6.95 µM. actives 0.83% (n = 370,000). AID 720648;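 active = inhibition above the mean of compounds lying between control limits plus 3 SD, set per campaign, cut at about 8.5% in these data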
ADAM10 inh: ADAM10 inhibition, QFRET primary screen; O14672; recombinant ADAM10, EDANS/DABCYL FRET peptide cleavage, 3 h; inhibition, % at 7 µM; actives 0.62% (n = 370,000); AID 720582;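 active = inhibition above a per-campaign cutoff equal to the mean of compounds falling between control-based bounds plus 3 SD, cut at about 20% in these data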
PLC-beta3 inh: blocks human PLC-beta3 enzyme activity; Purified PLC-beta3, fluorogenic substrate, fluorescence; inhibition, % at 12.2 µM; actives 0.18% (n = 370,000); AID 720704; in the data active = inhibition above about 11%
PLC-gamma1 inh: PLC-gamma1 (human) inhibition, primary screen; purified PLC-gamma1, fluorogenic substrate, fluorescence; inhibition, % at 12.2 µM; actives 0.84% (n = 370,000); AID 720700
PLCgamma1 ctr: PLC-gamma1 inhibition, counter-screen for PLC-beta3 hits; AID 743258; shares compounds with PLC-gamma1 inh; purified PLC-gamma1, fluorogenic substrate, fluorescence; actives 3.1% (n = 3,300); inhibition, % at 12.3 µM
PLCbeta3 conf: human PLC-beta3 inhibition, confirmation; shares compounds with PLC-gamma1 inh; purified PLC-beta3, fluorogenic substrate fluorescence; inhibition, % at 12.3 µM; actives 1% (n = 3,300); AID 743261; in the data active = inhibition above about 11%
Of the large screens only hits and unclear results are named; the others gave an inactive call (follow-up assays come after a bar, where shown). Cut-off read from the data, not from the text of the source, unless noted: active = inhibition above about 9.5%; inactive = the rest.

COc1ccc(N2CCN(Cc3nc4c(c(=O)n(C)c(=O)n4C)n3Cc3cccc(C)c3)CC2)cc1	none
O=C(CCl)N1CCN2C(=O)c3ccccc3C12c1ccc(Cl)cc1 (stereo unspecified)	none
COc1ccc(N2CCN(C(=O)CCc3ccc(S(=O)(=O)NCC(C)C)cc3)CC2)cc1	PLC-gamma1 inh 9.6 | PLCgamma1 ctr inactive | PLCbeta3 conf inactive
Cc1cc(-n2ccnc2)n2c(nc3ccccc32)c1C#N	none
COC(=O)CCC(=O)N1CCC(CCC(=O)NCc2ccc(F)cc2)CC1	PLC-gamma1 inh 13 | PLCgamma1 ctr inactive | PLCbeta3 conf inactive
COCCn1c(C)cc(C(=O)COC(=O)c2ccc(Br)o2)c1C	PLC-gamma1 inh 10 | PLCgamma1 ctr inactive | PLCbeta3 conf inactive
CCOC(=O)C(CCCOc1ccccc1C)C(=O)OCC	PLC-gamma1 inh 12 | PLCgamma1 ctr inactive | PLCbeta3 conf inactive
COc1ccc(C2C(C(=O)NCCCN3CCOCC3)c3ccccc3C(=O)N2c2ccc(OC)cc2)cc1 (stereo unspecified)	PLC-beta3 inh 11.5 | PLCgamma1 ctr inactive | PLCbeta3 conf inactive
Cc1cccc(NC2=CC(=O)CC(C)(C)C2)c1C	PLC-gamma1 inh 9.8 | PLCgamma1 ctr inactive | PLCbeta3 conf inactive
O=S(=O)(c1ccc(Cl)cc1)c1cnc2ccccc2n1	PLC-gamma1 inh 9.6 | PLCgamma1 ctr 11.6 | PLCbeta3 conf inactive
COc1cccc(NC(=O)N(C)C[C@H]2Oc3cc(Br)ccc3S(=O)(=O)N([C@H](C)CO)C[C@H]2C)c1	none
C=CCN(CC=C)C(=O)c1c(OC)cccc1OC	none
CCOC(=O)c1c(C)[nH]c(C(=O)COC(=O)c2oc3ccc(OC)cc3c2C)c1C	none
CCOC(=O)c1c(-c2ccccc2)oc2ccc(OCC(=O)NNC(=O)CCC(=O)O)cc12	none
CCN(CC)CCN(C(=O)c1ccc2c(c1)OCCO2)c1nc2c(Cl)cccc2s1	none
O=C(CN(C(=O)c1cccc([N+](=O)[O-])c1)C1CCCCC1)Nc1ccc(Cl)c([N+](=O)[O-])c1	none
NC(=O)C1(N2CCCCC2)CCN(S(=O)(=O)c2ccccc2)CC1	none
Cc1cccc(CN2CCN(CC(=O)NCc3ccc(F)cc3)C2=O)c1	PLC-gamma1 inh 11 | PLCgamma1 ctr inactive | PLCbeta3 conf inactive
CCOC(=O)c1c(C2COc3ccccc3O2)csc1NC(=O)c1ccccc1 (stereo unspecified)	PLC-gamma1 inh 11.8 | PLCgamma1 ctr inactive | PLCbeta3 conf inactive
O=C(O)C(C(=O)O)=C1C2CC3CC(C2)CC1C3	PLC-gamma1 inh 11 | PLCgamma1 ctr inactive | PLCbeta3 conf inactive
O=C(c1cnc2c(c1)COc1ccc(Cl)cc1-2)c1ccccc1O	PLC-gamma1 inh 12 | PLCgamma1 ctr inactive | PLCbeta3 conf inactive
COc1ccc(N2CCN(CC(=O)c3ccccc3)CC2)cc1	none
CC(C)CNC(=O)C1(C)CCCCCN1C(=O)c1cc2ccccc2s1 (stereo unspecified)	PLC-gamma1 inh 13.9 | PLCgamma1 ctr inactive | PLCbeta3 conf inactive
O=C(NCCNc1ccc([N+](=O)[O-])cc1C(F)(F)F)c1ccccc1F	none
O=C(c1ccccc1)N1CCN(C(=O)c2ccc(OC(F)(F)F)cc2)CC1	PLC-beta3 inh 12 | PLCgamma1 ctr inactive | PLCbeta3 conf inactive
CC(=O)c1ccc(NC(=O)CSc2nc(=O)n3cccc(C)c3n2)cc1	none
COc1cc(C(=O)NC2CC(C)CC(C)(C)C2)cc(OC)c1OC (stereo unspecified)	PLC-beta3 inh 11.6 | PLCgamma1 ctr inactive | PLCbeta3 conf inactive
O=c1c2ccccc2sn1-c1ccc(Cl)cc1	none
O=C(NC1CCCCC1)N1CCCC(c2nc(-c3cccs3)no2)C1 (stereo unspecified)	PLC-gamma1 inh 10.2 | PLCgamma1 ctr inactive | PLCbeta3 conf inactive
CCC(CC)NCc1ccc(OC)cc1OC	none
COc1ccc(CNCCS(=O)(=O)NCc2ccc(OC)cc2)cc1	PLC-gamma1 inh 13 | PLCgamma1 ctr inactive | PLCbeta3 conf inactive
